# aSyn 5UTR act – Activators via SNCA 5'UTR binding, MLPCN; alpha-synuclein 5'UTR reporter, activators screen; activity score, % (tested at 7.5 µM), hits read low; actives 7.1% (n = 300,000); AID 1814, 2009; in the data active = activity score below about -60%
# Active calls of the source: *. The list is a sample of the results.
SMILES,aSyn 5UTR act
Cc1cccc(Oc2cc([N+](=O)[O-])cc3c2C(=O)Nc2ccccc2O3)c1,-68*
CCCCc1c(C)[nH]c2nc3ccccc3n2c1=O,-97*
CC(=NC1CCCCC1)C1=C(O)c2ccccc2C1=O,-121*
C/C(=N\NC(=O)c1cccs1)c1ccc2c(c1)OCO2,-74*
Cc1ccc(NC(=O)c2ccccc2)cc1,-164*
Cc1cc(N2CCN(C)CC2)nc2ccc(NC(=O)c3ccccc3F)cc12,-123*
CC(=O)c1sc(NC(=O)c2cccs2)nc1C,-98*
COc1cccc(/C=N/Nc2nn3cnnc3c3ccccc23)c1,-62*
COc1ccccc1C(=O)NNC(=S)NC(=O)c1sc2ccccc2c1Cl,-138*
Cc1ccc(NC(=O)c2ccc3c(c2)OCO3)cc1Cl,-123*
Cc1nn(C)cc1/C=C/C(=O)c1ccc(O)cc1,-229*
O=C(NCCCc1ccccc1)c1cccs1,-88*
CS(=O)(=O)N(CC(=O)Nc1ccccc1C(=O)NCCc1ccccc1)c1ccc2c(c1)OCCO2,-153*
Cc1nc2cc3nc(C)sc3cc2s1,-80*
Cc1cccc(C=Nc2ccc3c(c2)oc2ccccc23)c1O,-166*
Cn1c(SCc2ccccc2F)nc2cccnc21,-101*
CC(C)c1ccc(/C=N/NC(=O)C2CCCC2)cc1,-171*
Cn1c(C(=O)NCc2cccs2)cc2oc3ccccc3c21,-261*
CC1CCN(c2ccc3c(c2)S(=O)(=O)c2ccccc2C3=O)CC1,-140*
COc1ccc2c(c1OC)C(=O)OC2Nc1nc(-c2ccc(-c3ccccc3)cc2)cs1 (stereo not given),-233*
O=C1N=C(N2CCCCC2)SC1=C1CCCC1,-81*
CC(C)(C)C(=O)Nc1nc(-c2ccc3c(c2)OCO3)cs1,-147*
Cc1cccc(C)c1NS(=O)(=O)c1ccc(-c2cnc(C3CC3)o2)cc1,103
O=C(Nc1ccc([N+](=O)[O-])cc1)Nc1ccon1,74
O=C(Oc1cccc(NC(=O)c2ccco2)c1)c1cccc(S(=O)(=O)N2CCCC2)c1,-72*
SMILES,aSyn 5UTR act
O=C(NCC1CCOCC1)c1ccc2nc(Cc3cccc(Cl)c3)oc2c1,-79*
Cc1cccc(C(=O)N[C@H](C(=O)Nc2nc3ccccc3[nH]2)C(C)C)c1,96
N#Cc1ccsc1NC(=O)COC(=O)c1cc2ccccc2cc1O,-178*
CCC(C(=O)O/N=C(\N)c1cccc(C)c1)c1ccccc1 (stereo not given),-88*
N#Cc1ccccc1NC(=O)c1ccccc1OCC(=O)NCc1ccco1,-68*
Cc1sc2nc3ccc(N4CCCC4)nn3c(=O)c2c1C,-171*
COc1cc(SC)ccc1C(=O)Nc1ncc(C)s1,98
COc1ccc(CN2CCN(Cc3cccn3-c3ncccn3)CC2CCO)c(C)c1C (stereo not given),60
S=C(c1ccc(-c2ccccc2Cl)o1)N1CCOCC1,-137*
O=C(CC(=O)c1ccccc1O)c1ccc(F)cc1,-75*
Cc1ccc(C(=O)/C=C/c2cn(CN3CCN(C)CC3)c3ccccc23)cc1,-231*
CCN(CC)c1ccc2c(cc1=O)[C@@H](NC)CCc1cc(OC)c(OC)c(OC)c1-2,107
Cc1cc(N2CCN(c3ccc(F)cc3)CC2)nc2cc(O)ccc12,-66*
O=C(COc1ccc2c(c1)OCO2)Nc1ccc(Cl)cn1,-142*
C/C(=N\NC(=O)c1c(Cl)cnn1C)c1cccc(NC(=O)c2ccc(C)cc2)c1,-72*
CCOC(=O)Cc1csc(N/N=C\c2cccc(Br)c2)n1,-66*
CCn1c(C)nc2cc(C(=O)N/N=C(\C)c3ccccc3O)ccc21,-143*
COc1ccc(/C=C2\SC(=S)N(Cc3cccnc3)C2=O)cc1C,-127*
COc1nn(-c2ccccc2)c(=O)c(Cl)c1Cl,-347*
Oc1ccc2ccccc2c1C=Nc1ccccc1-c1nc2ccccc2[nH]1,-79*
Cn1cc([N+](=O)[O-])c(C(=O)Nc2nc(-c3ccc(Cl)cc3)cs2)n1,63
COc1ccc(NC(=O)c2coc(C)c2)cc1,-115*
Cc1ccc(NC(=O)c2ccc(Cl)nc2)cc1,-116*
CC(=O)c1ccc(NC(=O)[C@@H]2CCCN2C(=O)OC(C)(C)C)cc1,-94*
COc1ccc(C2=NN(C(=O)COc3ncnc4ccccc34)C(c3ccco3)C2)cc1 (stereo not given),64
SMILES,aSyn 5UTR act
CCn1c(C)cc(/C=C2/NC(=O)N(c3ccccc3)C2=O)c1C,-153*
O=C(c1noc2c1CCc1ccccc1-2)N1CCOCC1,-72*
CN(c1cccc(NC(=O)Nc2cccc(Cl)c2)c1)S(C)(=O)=O,-92*
O=C(N/N=C/c1ccc[nH]1)c1sc2ccccc2c1Cl,-105*
Clc1ccc(-c2ncc3ccccn23)cc1,-104*
Cc1ccc(Cn2ccc(NC(=O)c3noc4c3CCCC4)n2)cc1,-111*
COc1cccc(NC(=O)c2ccc3nc(C)sc3c2)c1,-239*
C=CCOC(=O)c1[nH]c2c(c1C)C(=O)CC(c1ccco1)C2 (stereo not given),69
Brc1ccc(/C=N/Nc2ccccn2)cc1,-193*
O=C(NCC1COc2ccccc2O1)c1ccc(Cl)cc1 (stereo not given),-93*
O=C(Nc1nc2c(F)cc(F)cc2s1)C1CC1,-107*
Cc1ccc(O)c(-c2cc(-c3ccccc3[N+](=O)[O-])[nH]n2)c1,-95*
CCOc1ccc(N=C/C=C/c2ccccc2)c(O)c1,-67*
O=C(Nc1ccc(Cl)c(C(F)(F)F)c1)C(=O)N1CCCCC1,-67*
CCCC(=O)Nc1ccc2oc(-c3ccc(OC)c(Br)c3)nc2c1,-118*
Cc1cc([N+](=O)[O-])ccc1-c1ccc(C2Nc3ccccc3C(=O)N2O)o1 (stereo not given),83
COc1ccc(C(=O)/C=C2\Sc3ccccc3N2C)cc1,-179*
Cn1cccc1/C=C1\SC(=O)N(c2ccccc2)C1=O,-115*
CCc1ccn2cc(-c3cc(-c4ccccc4)no3)nc2c1,94
COCCNC(=O)COc1ccc(Br)cc1Cl,-68*
Cn1c(=NC(=O)c2cccc([N+](=O)[O-])c2)sc2ccccc21,-139*
COC(=O)C1(C)CCC(C(=O)Nc2ccccc2)C1(C)C (stereo not given),62
O=C(Nc1ccc(NC(=O)c2ccco2)nc1)c1cccnc1,-75*
Cc1ccsc1/C=C1\CCC(C2CCCC2)C1=O (stereo not given),-163*
CN1CCN(/N=C/c2cccc(Cl)c2Cl)CC1,-72*
SMILES,aSyn 5UTR act
c1ccc(-n2cnc3cc(NCc4cccs4)ccc32)cc1,-167*
CCN(CC)c1ccc(C=Nc2ccc(N(C)C)cc2)c(O)c1,-83*
Cc1cccc(NC(=S)NC(=O)c2ccco2)c1C,-94*
Oc1ccc2ccccc2c1CNc1cnc2ccccc2c1,-97*
Fc1cccc2sc(Nc3nc4cc5c(cc4s3)OCO5)nc12,-222*
CC(/C=N/NC(=O)c1nnn(-c2nonc2N)c1C(C)C)=C\c1ccco1,-62*
CCc1ccc(Nc2cc(=O)n(C3CCCCC3)c(=O)[nH]2)cc1,-79*
Cc1cc(C)n(CCN(C)C(=O)CCc2nnc(CCC3CCCCC3)o2)n1,-145*
Cc1cccc2c1-c1sc(C(=O)Nc3cccnc3)cc1CO2,-118*
CCNc1nc(N)nc(Oc2ccc(C(=O)OC)cc2)n1,-71*
COc1ccc(CCN2CCC(Nc3nc4ccccc4n3Cc3ccc(F)cc3)CC2)cc1,103
Cc1cccc(C(=O)c2c(N)sc3c2CCC(C)C3)c1 (stereo not given),-85*
